# What was measured:
# Experiment in all cases: DAPPL (digital affinity profiling via proximity ligation, sequencing); 10 mM Tris-HCl pH 7.5, 50 mM NaCl, 1 mM DTT, 4% glycerol, room temperature, 30 min; GST-TFs on glutathione beads, 16-mer random dsDNA library, 0.1% formaldehyde crosslink after washing; high values mean tight binding
# FEV = target: T1, FEV (Homo sapiens, UniProt Q99581 1-238); conditions: protein: recombinant; tags: N-terminal GST; dsDNA, one strand shown
# T1 sequence: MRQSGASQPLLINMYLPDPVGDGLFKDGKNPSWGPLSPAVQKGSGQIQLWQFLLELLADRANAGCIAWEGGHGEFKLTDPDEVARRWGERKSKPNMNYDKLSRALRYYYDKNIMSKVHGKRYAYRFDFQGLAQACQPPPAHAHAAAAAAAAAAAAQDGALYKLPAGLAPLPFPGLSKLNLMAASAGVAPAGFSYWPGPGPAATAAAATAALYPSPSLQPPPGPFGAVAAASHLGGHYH
# How it was run: (§1)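 The binding signal reported is, for every hexamer, its read frequency for a factor over its read frequency for the tag-only sample. Reads came from pools of yeast-expressed, GST-fused human transcription factors on glutathione beads, barcoded with DNA and mixed with that sample, which were incubated with 200 nmole of a random double-stranded 16-mer DNA library in Tris/NaCl/DTT/glycerol buffer at room temperature for 30 min. After washing, the pools were crosslinked with 0.1% formaldehyde, proximity-ligated with BsaI/T4 ligase for 1 h at 37 °C, PCR-amplified and sequenced on an Illumina NextSeq500.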
# ETV5 = ETV5 (Homo sapiens, UniProt P41161 1-510); conditions: protein: recombinant; tags: N-terminal GST; dsDNA, one strand shown
# ETV5, sequence (P41161 whole entry): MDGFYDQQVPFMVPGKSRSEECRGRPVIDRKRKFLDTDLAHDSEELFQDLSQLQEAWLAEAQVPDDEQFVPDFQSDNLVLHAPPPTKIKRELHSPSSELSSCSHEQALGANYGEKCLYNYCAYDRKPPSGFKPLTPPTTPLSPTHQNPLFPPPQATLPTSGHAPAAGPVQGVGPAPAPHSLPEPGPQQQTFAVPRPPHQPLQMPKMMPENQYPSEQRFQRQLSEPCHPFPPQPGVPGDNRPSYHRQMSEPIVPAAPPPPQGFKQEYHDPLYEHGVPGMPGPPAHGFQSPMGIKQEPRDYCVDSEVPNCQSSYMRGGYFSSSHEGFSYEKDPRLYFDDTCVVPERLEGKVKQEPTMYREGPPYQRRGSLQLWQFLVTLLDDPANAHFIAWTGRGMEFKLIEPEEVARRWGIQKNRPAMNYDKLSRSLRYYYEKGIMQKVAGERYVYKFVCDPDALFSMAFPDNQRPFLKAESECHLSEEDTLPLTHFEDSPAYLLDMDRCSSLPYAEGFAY
# How it was run: as §1
# HSF1 = HSF1 (Homo sapiens, UniProt Q00613 1-529); conditions: protein: recombinant; tags: N-terminal GST; chain copies: 3; dsDNA, one strand shown
# HSF1, sequence (Q00613 whole entry): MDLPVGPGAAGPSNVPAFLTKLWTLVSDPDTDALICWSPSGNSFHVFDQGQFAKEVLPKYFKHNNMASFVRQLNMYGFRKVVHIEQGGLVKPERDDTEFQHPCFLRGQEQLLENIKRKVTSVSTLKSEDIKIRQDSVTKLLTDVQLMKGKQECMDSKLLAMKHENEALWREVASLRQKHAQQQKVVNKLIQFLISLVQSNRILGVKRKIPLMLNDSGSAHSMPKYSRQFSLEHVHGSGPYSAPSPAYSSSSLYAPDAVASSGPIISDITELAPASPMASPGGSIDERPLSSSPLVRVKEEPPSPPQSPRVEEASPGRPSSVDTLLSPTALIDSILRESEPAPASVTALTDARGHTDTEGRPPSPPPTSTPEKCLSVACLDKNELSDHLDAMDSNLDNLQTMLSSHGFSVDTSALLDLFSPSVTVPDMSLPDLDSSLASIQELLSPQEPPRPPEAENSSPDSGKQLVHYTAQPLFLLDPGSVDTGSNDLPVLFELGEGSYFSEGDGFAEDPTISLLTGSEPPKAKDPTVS
# How it was run: as §1
# SPIC = target: T2, SPIC (Homo sapiens, UniProt Q8N5J4 1-248); conditions: protein: recombinant; tags: N-terminal GST; dsDNA, one strand shown
# T2 sequence: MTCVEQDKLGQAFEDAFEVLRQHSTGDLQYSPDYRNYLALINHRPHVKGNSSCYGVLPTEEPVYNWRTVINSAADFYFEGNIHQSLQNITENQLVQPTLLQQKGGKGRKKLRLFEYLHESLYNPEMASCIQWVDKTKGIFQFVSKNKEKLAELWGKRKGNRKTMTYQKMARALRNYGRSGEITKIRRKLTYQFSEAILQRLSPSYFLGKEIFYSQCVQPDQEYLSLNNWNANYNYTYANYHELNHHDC
# How it was run: as §1
# ELF4 = ELF4 (Homo sapiens, UniProt Q99607 1-663); conditions: protein: recombinant; tags: N-terminal GST; dsDNA, one strand shown
# ELF4, sequence (Q99607 whole entry): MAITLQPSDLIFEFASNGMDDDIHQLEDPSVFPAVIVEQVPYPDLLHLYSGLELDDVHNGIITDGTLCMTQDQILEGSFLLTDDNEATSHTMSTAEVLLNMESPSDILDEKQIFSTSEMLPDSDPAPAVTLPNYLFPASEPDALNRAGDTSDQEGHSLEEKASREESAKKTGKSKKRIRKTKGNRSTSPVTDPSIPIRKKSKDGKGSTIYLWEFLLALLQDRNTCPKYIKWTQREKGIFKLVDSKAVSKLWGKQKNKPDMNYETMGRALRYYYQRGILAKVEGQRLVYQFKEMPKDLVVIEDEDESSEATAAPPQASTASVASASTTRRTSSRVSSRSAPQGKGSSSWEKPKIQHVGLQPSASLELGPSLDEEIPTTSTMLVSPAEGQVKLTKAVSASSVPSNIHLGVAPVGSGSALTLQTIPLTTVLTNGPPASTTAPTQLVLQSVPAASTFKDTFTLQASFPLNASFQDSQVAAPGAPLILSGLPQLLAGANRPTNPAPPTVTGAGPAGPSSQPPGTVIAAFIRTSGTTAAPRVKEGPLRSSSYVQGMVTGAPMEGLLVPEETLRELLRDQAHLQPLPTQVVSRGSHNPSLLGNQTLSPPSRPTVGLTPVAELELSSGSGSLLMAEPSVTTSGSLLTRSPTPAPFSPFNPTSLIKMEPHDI
# How it was run: as §1
# ELK4 = target: T3, ELK4 (Homo sapiens, UniProt P28324-2 1-405); conditions: protein: recombinant; tags: N-terminal GST; dsDNA, one strand shown
# T3 sequence: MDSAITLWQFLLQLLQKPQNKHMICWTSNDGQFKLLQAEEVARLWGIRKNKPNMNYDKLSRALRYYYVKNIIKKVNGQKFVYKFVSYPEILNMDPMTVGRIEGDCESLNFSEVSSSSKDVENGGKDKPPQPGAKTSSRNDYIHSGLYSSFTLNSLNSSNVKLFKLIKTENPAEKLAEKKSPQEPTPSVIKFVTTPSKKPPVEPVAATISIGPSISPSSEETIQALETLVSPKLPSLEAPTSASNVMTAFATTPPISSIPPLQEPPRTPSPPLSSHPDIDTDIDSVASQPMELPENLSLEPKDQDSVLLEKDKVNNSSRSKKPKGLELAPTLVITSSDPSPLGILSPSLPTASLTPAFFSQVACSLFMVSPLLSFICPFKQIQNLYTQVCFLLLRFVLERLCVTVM
# How it was run: as §1
# ETV2 = target: T4, ETV2 (Homo sapiens, UniProt O00321 1-342); conditions: protein: recombinant; tags: N-terminal GST; dsDNA, one strand shown
# T4 sequence: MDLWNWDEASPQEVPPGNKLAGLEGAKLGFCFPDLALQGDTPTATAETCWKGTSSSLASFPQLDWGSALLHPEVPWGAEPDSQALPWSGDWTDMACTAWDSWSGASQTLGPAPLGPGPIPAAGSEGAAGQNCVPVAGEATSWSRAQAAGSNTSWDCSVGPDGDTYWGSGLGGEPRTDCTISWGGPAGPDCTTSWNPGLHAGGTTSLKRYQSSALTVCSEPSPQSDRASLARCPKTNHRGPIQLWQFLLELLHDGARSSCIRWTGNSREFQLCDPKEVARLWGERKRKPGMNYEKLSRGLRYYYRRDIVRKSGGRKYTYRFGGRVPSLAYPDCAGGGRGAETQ
# How it was run: as §1
# ELF3 = target: T5, ELF3 (Homo sapiens, UniProt P78545 1-371); conditions: protein: recombinant; tags: N-terminal GST; dsDNA, one strand shown
# T5 sequence: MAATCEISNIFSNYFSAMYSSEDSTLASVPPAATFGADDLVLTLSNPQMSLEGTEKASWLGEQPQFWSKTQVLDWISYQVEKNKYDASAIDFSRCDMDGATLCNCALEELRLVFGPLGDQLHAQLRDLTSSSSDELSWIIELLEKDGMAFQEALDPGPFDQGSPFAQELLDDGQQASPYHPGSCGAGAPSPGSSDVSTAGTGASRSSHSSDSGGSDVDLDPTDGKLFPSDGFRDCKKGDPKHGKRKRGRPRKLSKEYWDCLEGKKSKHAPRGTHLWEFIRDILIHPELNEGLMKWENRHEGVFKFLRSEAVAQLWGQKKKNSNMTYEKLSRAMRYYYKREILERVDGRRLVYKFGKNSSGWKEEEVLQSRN
# How it was run: as §1
# ETV1 = ETV1 (Homo sapiens, UniProt P50549 1-477); conditions: protein: recombinant; tags: N-terminal GST; dsDNA, one strand shown
# ETV1, sequence (P50549 whole entry): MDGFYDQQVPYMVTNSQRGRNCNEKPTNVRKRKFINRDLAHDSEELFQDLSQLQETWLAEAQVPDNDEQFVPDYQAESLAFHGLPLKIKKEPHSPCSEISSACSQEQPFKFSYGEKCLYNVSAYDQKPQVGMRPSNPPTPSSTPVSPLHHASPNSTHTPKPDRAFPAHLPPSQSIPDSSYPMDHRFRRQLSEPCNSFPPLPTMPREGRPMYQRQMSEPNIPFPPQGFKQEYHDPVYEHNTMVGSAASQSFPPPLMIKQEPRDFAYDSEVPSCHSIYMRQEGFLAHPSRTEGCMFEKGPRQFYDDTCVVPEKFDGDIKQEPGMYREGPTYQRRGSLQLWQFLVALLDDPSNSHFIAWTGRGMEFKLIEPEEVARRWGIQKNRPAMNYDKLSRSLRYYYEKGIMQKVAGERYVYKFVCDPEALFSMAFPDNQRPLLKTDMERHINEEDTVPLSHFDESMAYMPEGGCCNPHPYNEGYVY
# How it was run: as §1
# ERF = target: T6, ERF (Homo sapiens, UniProt P50548 1-548); conditions: protein: recombinant; tags: N-terminal GST; dsDNA, one strand shown
# T6 sequence: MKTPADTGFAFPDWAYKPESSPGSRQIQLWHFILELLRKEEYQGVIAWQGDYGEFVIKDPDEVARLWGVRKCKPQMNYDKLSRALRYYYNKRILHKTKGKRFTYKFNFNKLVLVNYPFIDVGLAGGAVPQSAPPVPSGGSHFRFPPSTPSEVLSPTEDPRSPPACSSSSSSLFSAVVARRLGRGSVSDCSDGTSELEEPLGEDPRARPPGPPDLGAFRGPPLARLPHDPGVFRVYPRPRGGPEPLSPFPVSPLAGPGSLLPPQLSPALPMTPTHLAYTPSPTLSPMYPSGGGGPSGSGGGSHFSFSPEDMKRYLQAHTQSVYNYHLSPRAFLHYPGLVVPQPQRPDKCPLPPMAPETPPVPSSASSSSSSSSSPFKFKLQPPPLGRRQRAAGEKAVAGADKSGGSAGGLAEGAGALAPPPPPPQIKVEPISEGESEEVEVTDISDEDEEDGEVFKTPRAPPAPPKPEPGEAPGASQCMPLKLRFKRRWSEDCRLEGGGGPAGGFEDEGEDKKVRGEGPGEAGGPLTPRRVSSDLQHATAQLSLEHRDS
# How it was run: as §1
# ETV3L = target: T7, ETV3L (Homo sapiens, UniProt Q6ZN32 1-361); conditions: protein: recombinant; tags: N-terminal GST; dsDNA, one strand shown
# T7 sequence: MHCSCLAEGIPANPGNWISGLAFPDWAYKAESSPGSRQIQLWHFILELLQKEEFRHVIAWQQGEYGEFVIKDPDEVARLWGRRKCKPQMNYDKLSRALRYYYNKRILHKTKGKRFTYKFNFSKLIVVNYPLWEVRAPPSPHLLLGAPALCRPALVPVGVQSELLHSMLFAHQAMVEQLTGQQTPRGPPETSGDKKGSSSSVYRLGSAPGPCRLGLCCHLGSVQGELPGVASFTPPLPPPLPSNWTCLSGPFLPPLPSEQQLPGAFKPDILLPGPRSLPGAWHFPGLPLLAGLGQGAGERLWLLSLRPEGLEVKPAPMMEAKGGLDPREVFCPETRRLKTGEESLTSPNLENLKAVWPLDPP
# How it was run: as §1
# ETS2 = target: T8, ETS2 (Homo sapiens, UniProt P15036 1-469); conditions: protein: recombinant; tags: N-terminal GST; dsDNA, one strand shown
# T8 sequence: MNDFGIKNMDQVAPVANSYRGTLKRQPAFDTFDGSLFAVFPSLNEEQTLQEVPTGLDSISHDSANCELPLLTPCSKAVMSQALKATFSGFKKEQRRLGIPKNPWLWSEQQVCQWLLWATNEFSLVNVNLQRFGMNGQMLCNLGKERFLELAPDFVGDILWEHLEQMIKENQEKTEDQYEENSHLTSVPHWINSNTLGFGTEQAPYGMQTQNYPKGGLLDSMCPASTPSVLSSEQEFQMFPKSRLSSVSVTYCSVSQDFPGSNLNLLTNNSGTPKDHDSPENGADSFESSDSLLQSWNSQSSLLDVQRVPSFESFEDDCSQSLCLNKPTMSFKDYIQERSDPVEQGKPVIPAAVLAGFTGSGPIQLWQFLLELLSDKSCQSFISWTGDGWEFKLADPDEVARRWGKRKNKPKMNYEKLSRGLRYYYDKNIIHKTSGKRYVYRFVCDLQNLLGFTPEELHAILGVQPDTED
# How it was run: as §1
# SPDEF = target: T9, SPDEF (Homo sapiens, UniProt O95238 1-335); conditions: protein: recombinant; tags: N-terminal GST; dsDNA, one strand shown
# T9 sequence: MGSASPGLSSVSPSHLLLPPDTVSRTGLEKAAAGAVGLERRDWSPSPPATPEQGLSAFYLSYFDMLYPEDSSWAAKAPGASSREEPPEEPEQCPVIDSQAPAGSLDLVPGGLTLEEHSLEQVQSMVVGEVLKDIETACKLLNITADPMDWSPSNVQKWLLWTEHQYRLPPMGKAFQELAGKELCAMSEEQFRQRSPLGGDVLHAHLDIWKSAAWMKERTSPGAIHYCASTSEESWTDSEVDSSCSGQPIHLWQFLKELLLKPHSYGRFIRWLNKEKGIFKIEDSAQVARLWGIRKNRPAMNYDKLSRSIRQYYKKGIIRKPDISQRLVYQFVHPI
# How it was run: as §1
# ETV7 = target: T10, ETV7 (Homo sapiens, UniProt Q9Y603 1-341); conditions: protein: recombinant; tags: N-terminal GST; dsDNA, one strand shown
# T10 sequence: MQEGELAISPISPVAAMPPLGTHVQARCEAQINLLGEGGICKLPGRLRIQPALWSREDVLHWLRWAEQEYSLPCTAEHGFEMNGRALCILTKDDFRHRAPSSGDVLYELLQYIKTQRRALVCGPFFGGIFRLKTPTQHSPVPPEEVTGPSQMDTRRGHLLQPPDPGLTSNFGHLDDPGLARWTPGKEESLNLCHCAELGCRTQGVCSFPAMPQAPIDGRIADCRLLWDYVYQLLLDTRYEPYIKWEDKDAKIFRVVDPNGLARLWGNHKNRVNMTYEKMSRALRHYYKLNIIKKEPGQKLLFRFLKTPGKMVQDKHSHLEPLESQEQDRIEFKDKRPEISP
# How it was run: as §1
# ELF5 = target: T11, ELF5 (Homo sapiens, UniProt Q9UKW6-2 1-255); conditions: protein: recombinant; tags: N-terminal GST; dsDNA, one strand shown
# T11 sequence: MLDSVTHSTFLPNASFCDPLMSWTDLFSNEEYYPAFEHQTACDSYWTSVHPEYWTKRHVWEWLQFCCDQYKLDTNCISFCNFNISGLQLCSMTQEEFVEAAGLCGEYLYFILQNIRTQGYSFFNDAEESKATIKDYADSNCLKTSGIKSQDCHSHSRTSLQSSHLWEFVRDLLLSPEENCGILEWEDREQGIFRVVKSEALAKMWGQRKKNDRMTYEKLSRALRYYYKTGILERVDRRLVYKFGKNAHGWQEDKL
# How it was run: as §1
# ETV3 = target: T12, ETV3 (Homo sapiens, UniProt P41162-2 1-143); conditions: protein: recombinant; tags: N-terminal GST; dsDNA, one strand shown
# T12 sequence: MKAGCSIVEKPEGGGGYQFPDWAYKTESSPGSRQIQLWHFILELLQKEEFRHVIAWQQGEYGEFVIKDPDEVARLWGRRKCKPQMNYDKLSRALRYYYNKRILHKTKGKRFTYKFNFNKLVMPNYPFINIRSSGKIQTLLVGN
# How it was run: as §1
# ETV6 = ETV6 (Homo sapiens, UniProt P41212 1-452); conditions: protein: recombinant; tags: N-terminal GST; dsDNA, one strand shown
# ETV6, sequence (P41212 whole entry): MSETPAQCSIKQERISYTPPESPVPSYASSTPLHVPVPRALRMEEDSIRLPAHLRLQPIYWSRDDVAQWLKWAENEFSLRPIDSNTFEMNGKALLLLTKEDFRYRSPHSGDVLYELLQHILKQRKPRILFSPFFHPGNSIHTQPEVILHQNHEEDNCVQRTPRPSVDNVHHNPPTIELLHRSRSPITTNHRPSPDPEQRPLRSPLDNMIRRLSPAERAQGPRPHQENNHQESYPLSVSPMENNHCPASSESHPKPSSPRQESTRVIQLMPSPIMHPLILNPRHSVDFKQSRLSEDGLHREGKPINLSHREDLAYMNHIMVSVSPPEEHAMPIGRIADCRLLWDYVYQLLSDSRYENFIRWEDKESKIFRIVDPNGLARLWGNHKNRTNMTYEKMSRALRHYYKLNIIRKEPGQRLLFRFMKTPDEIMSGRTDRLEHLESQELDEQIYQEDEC
# How it was run: as §1
sequence,measurement,setting,value
CTCGCC,binding signal,FEV,"1.21 fold enrichment (6-mer frequency, TF over GST control)"
same,binding signal,ETV5,"1.23 fold enrichment (6-mer frequency, TF over GST control)"
same,binding signal,HSF1,"1.06 fold enrichment (6-mer frequency, TF over GST control)"
same,binding signal,SPIC,"1.2 fold enrichment (6-mer frequency, TF over GST control)"
same,binding signal,ELF4,"1.29 fold enrichment (6-mer frequency, TF over GST control)"
same,binding signal,ELK4,"1.31 fold enrichment (6-mer frequency, TF over GST control)"
same,binding signal,ETV2,"1.32 fold enrichment (6-mer frequency, TF over GST control)"
same,binding signal,ELF3,"1.43 fold enrichment (6-mer frequency, TF over GST control)"
same,binding signal,ETV1,"1.26 fold enrichment (6-mer frequency, TF over GST control)"
same,binding signal,ERF,"1.4 fold enrichment (6-mer frequency, TF over GST control)"
same,binding signal,ETV3L,"1.2 fold enrichment (6-mer frequency, TF over GST control)"
same,binding signal,ETS2,"1.25 fold enrichment (6-mer frequency, TF over GST control)"
same,binding signal,SPDEF,"1.07 fold enrichment (6-mer frequency, TF over GST control)"
same,binding signal,ETV7,"1.16 fold enrichment (6-mer frequency, TF over GST control)"
same,binding signal,ELF5,"1.26 fold enrichment (6-mer frequency, TF over GST control)"
same,binding signal,ETV3,"1.2 fold enrichment (6-mer frequency, TF over GST control)"
same,binding signal,ETV6,"1.29 fold enrichment (6-mer frequency, TF over GST control)"
